Results from the supplement of paper PMC7380943.
Where a name gives a salt, the structure may show the parent alone.

Columns and labels:
[1] = system: CLZ3 (HCA2 human fibroblast dual HR-NHEJ reporter); assay: NHEJ repair efficiency (GFP+ cells) relative to control (log10 fold); higher = more non-homologous end joining; settings: 5 µM; doxycycline 0.5 ug/mL
[2] = system: CLZ3 (HCA2 human fibroblast dual HR-NHEJ reporter); assay: HR repair efficiency (tdTomato+ cells) relative to control (log10 fold); higher = more homologous recombination; settings: 5 µM; doxycycline 0.5 ug/mL
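Throughout, for HR repair efficiency (tdTomato+ cells) relative to control: compound given one day before doxycycline, which switches on I-SceI endonuclease expression to create double-strand breaks within the integrated reporter.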
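Throughout, for NHEJ repair efficiency (GFP+ cells) relative to control: compound given one day ahead of doxycycline, which switches on I-SceI endonuclease to cut the chromosomally integrated reporter and create DSBs.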

Structure (SMILES)	NHEJ repair efficiency (log10) [1]	HR repair efficiency (log10) [2]
COc1cc(C2OCC3C(c4cc(OC)c(O[C@@H]5O[C@H](CO)[C@@H](O)[C@H](O)[C@H]5O)c(OC)c4)OCC23)cc(OC)c1O[C@H]1O[C@@H](CO)[C@H](O)[C@@H](O)[C@@H]1O (stereo partly specified) [Eleutheroside E]	0.119	-0.0597
COc1cc2occc2c2oc(=O)ccc12 [Isobergapten]	-0.0955	-0.063
CCN1C[C@]2(COC)[C@H](O)C[C@H](OC)[C@]34C1[C@H]([C@H](OC)[C@H]23)[C@@]1(OC(C)=O)C[C@H](OC)[C@@]2(O)C[C@@H]4[C@@H]1[C@H]2OC(=O)c1ccc(OC)cc1 [Yunaconitine]	-0.0536	-0.204
CC[C@H]1CN2CC[C@]3(C(=O)Nc4ccccc43)[C@@H]2C[C@@H]1/C(=C\OC)C(=O)OC [Rhynchophylline]	-0.15	-0.0611
COc1ccc2c(c1OC)CN1CCc3cc4c(cc3C1C2)OCO4 (stereo unspecified) [Tetrahydroberberine]	-0.000562	0.103
CCN1C[C@]2(COC)CC[C@H](O)C34C1C([C@H](OC)[C@@H]32)[C@]1(O)[C@@H]2[C@H]4CC([C@@H](OC)[C@@H]1O)[C@@H]2O [Fuziline]	0.0177	0.0271
C[C@@H]1CC[C@H]2[C@@H](C)C(=O)O[C@@H]3O[C@@]4(C)CC[C@@H]1[C@]32OO4 [Artemisinin]	0.1	0.328
C=C(C)C1CC=C(C=O)CC1 (stereo unspecified) [Perillaldehyde]	0.0128	-0.104
C/C1=C\C2C(CCC3(CO3)C(O)C3C(O)C(C)CC3(O)C1=O)C2(C)C (stereo unspecified) [6,17-Epoxylathyrol]	-0.129	0.0115
C=C1[C@H]2C[C@@]3([C@@H]1O)[C@@H](CC2=O)[C@]12[C@@H]4C[C@H]3[C@H]1N(CC)C[C@]4(C)CC[C@@H]2O [Songorine]	-0.0383	0.115
COC(=O)C1=CCCN(C)C1 [Arecoline]	0.0763	0.183
COC(=O)C1=CCCN(C)C1 [Arecoline Hydrobromide]	0.0326	0.0648
CN[C@@H](Cc1c[nH]c2ccccc12)C(=O)O [Abrine]	-0.159	-0.21
CN(C)CCc1ccc(O)cc1 [Hordenine]	-0.0244	0.111
C[C@@H]1CCC=C2C(=O)C[C@H]3OOC(C)(C)[C@H]3[C@]21C [Nardosinone]	-0.0297	-0.0118
CCN1C[C@]2(COC)[C@H](O)C[C@H](OC)[C@@]34[C@@H]5C[C@@]6(O)[C@H](OC(=O)c7ccccc7)[C@@H]5[C@@](OC(C)=O)([C@@H]([C@H](OC)[C@H]23)[C@@H]14)[C@@H](O)[C@@H]6OC [Aconitine]	-0.148	0.0783
CC(C)c1cc2c(c(O)c1O)[C@@]1(C(=O)O)CCCC(C)(C)[C@@H]1CC2 [Carnosic acid]	0.106	0.167
CC(C)=CCCC(C)(O)C1CCC2(C)C1C(O)CC1C3(C)CCC(O)C(C)(C)C3C(OC3OC(CO)C(O)C(O)C3O)CC12C (stereo unspecified) [R-Ginsenoside Rh1]	-0.0562	0.0565
